The list shows a part of the results. Active and inactive are the calls of the source. Unless noted, no stated cut-off is given here; in the data, active means inhibition above about 30%; inactive means the rest.
What was measured:
[1] = target: Nuclear receptor coactivator 3 (Homo sapiens) (UniProt Q9Y6Q9); test: NCOA3 GAL4-fusion reporter inhibition – cell-based, luminescence, quadruplicate, confirmation (AID 588792;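 active means mean inhibition over 43.08%, the solvent-only control mean plus 3 SD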;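 further: 0% = DMSO treated cells and 100% = gossypol at 36 µM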); details: HEK293 GAL4-SRC3 luciferase reporter, at 3.6 µM, hits give high values
Nuclear receptor coactivator 3 (Homo sapiens), sequence (Q9Y6Q9 whole entry, looked up, the tested form may be a part): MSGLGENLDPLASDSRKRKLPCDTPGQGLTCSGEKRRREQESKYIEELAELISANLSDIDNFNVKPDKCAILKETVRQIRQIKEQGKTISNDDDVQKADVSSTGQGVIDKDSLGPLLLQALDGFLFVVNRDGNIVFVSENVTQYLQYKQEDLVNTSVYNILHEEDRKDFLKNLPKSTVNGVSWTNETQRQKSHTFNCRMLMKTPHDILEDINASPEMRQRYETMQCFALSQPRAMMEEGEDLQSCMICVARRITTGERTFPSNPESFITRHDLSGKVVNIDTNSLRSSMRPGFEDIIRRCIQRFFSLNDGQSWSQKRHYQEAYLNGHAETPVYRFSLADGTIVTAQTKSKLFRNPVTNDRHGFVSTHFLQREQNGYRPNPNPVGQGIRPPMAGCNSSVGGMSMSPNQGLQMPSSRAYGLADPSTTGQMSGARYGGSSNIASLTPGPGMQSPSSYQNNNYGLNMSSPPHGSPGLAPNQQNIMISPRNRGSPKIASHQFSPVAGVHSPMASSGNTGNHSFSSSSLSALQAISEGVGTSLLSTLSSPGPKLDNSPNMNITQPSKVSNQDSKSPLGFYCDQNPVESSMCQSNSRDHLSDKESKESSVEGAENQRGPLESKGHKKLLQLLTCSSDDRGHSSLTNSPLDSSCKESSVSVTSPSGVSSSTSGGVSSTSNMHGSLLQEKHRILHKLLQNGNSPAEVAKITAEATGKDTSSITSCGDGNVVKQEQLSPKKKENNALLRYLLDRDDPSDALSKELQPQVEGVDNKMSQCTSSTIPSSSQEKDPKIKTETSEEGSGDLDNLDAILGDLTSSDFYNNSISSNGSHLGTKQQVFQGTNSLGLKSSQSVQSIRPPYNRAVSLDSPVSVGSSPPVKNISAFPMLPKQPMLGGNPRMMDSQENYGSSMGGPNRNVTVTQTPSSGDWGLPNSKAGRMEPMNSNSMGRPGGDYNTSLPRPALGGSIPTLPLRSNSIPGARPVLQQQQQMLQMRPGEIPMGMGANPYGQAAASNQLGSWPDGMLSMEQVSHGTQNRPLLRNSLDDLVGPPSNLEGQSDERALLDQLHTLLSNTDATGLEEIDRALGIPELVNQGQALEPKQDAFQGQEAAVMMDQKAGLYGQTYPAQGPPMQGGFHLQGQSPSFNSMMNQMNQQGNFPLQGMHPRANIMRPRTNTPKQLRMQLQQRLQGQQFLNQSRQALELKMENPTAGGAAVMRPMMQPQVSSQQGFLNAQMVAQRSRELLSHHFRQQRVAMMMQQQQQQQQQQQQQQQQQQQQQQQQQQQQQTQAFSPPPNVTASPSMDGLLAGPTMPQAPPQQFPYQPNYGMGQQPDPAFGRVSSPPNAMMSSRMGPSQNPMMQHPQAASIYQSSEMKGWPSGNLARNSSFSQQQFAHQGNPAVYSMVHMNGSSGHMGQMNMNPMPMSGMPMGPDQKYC

[2] = system: transactivating tegument protein VP16 (Human herpesvirus 1), Gal4-VP16 luciferase reporter; test: repression of VP16-driven luciferase reporter – cell-based, luminescence, high throughput, counter-screen for SRC3 inhibitor project (AID 588794); details: mammalian cells, at 3.6 µM, hits give high values
[3] = target: Nuclear receptor coactivator 1 (Homo sapiens) (UniProt Q15788); test: NCOA1 GAL4-fusion reporter inhibition – cell-based, luminescence, quadruplicate, confirmation (AID 588820;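 active means mean inhibition above 46.68%, the untreated control wells mean plus 3 SD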;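 further: 0% = DMSO wells and 100% = gossypol 36 µM treated wells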); details: HEK293 GAL4-SRC1 luciferase reporter, at 3.6 µM, hits give high values
Nuclear receptor coactivator 1 (Homo sapiens), sequence (Q15788 whole entry, looked up, the tested form may be a part): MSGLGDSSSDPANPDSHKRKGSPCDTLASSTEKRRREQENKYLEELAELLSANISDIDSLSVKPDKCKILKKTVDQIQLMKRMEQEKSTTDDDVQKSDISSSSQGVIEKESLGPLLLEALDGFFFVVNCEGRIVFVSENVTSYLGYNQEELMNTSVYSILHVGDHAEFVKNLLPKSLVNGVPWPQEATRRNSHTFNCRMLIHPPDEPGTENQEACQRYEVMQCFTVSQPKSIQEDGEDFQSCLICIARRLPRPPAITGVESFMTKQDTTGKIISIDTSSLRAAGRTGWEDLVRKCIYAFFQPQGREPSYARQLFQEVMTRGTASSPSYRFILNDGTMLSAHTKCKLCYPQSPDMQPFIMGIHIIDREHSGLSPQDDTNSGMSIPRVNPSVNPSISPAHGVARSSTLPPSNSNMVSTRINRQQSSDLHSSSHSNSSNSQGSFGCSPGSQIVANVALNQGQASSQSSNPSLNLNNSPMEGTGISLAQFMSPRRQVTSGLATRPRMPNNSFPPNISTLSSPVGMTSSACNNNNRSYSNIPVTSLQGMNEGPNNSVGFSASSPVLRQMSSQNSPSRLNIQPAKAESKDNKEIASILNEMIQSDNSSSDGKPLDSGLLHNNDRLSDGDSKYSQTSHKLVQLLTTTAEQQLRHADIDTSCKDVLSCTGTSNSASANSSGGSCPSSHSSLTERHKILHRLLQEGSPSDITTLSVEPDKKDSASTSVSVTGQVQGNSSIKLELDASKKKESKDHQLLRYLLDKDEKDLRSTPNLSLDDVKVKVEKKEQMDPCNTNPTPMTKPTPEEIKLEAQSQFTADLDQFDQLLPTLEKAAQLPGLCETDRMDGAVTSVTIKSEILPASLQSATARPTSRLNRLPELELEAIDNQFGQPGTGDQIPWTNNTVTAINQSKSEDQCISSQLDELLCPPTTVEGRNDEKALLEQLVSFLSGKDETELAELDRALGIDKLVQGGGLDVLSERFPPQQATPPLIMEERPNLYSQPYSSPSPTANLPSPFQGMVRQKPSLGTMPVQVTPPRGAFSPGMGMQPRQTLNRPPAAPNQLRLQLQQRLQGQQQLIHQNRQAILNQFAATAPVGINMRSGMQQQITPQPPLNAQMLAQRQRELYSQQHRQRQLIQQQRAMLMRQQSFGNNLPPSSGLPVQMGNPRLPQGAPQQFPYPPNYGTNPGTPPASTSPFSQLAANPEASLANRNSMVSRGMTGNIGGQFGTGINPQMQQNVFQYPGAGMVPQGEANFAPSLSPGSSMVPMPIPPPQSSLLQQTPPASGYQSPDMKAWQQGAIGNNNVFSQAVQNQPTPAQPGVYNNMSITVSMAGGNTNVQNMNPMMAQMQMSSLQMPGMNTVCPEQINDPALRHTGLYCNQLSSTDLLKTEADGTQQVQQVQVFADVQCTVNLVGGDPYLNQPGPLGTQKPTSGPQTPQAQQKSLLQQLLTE

[4] = repression of VP16-driven luciferase reporter – cell-based, luminescence, high throughput, counter-screen for SRC1 inhibitor project (AID 588824; in the data active means inhibition above about 25%); details: cell-based VP16 transactivation luciferase luminescence; at 3.6 µM; hits give high values
[5] = StAR promoter reporter inhibitors, counter-screen for LRH-1 inverse agonist project, cell-based, luminescence, high throughput (AID 651611; in the data active means inhibition above about 28%); details: StAR promoter luciferase reporter counterscreen, at 3.6 µM, hits give high values
[6] = target: Nuclear receptor subfamily 5 group A member 2 (Homo sapiens) (UniProt O00482); test: NR5A2 activity suppression in reporter cells – cell-based, luminescence, confirmation (AID 651613; in the data active means inhibition above about 42%;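 further: HEK293T cells co-transfected with LRH-1 and StAR promoter luciferase reporter; 0% = vehicle wells and 100% = parental cells lacking receptor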); details: cell-based LRH-1 luciferase reporter, inverse agonism; at 3.6 µM; hits give high values
Nuclear receptor subfamily 5 group A member 2 (Homo sapiens), sequence (O00482 whole entry, looked up): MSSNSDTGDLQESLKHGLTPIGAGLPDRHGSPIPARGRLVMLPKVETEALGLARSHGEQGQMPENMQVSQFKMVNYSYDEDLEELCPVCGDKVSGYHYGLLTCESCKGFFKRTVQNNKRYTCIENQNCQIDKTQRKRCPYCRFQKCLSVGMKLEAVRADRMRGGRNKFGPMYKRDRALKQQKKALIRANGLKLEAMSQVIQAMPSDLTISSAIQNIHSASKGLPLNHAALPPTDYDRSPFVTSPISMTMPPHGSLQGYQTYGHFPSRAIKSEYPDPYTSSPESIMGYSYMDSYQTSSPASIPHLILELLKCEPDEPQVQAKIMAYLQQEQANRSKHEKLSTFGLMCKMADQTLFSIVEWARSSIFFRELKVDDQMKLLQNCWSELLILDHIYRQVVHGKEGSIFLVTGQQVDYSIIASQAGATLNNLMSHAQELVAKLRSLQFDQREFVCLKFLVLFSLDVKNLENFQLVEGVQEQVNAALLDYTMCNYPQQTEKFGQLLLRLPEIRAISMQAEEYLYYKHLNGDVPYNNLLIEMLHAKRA

[7] = target: Steroidogenic factor 1 (Homo sapiens) (UniProt Q13285); test: inverse agonism at SF1 nuclear receptor – cell-based, luminescence, high throughput, counter-screen for LRH-1 inverse agonist project (AID 651614; in the data active means inhibition above about 44%;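 further: cells cotransfected with StAR promoter reporter and SF1 expression vector; 0% = vehicle on cells with receptor and 100% = vehicle on cells lacking receptor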); details: cell-based SF1 luciferase reporter, at 3.6 µM, hits give high values
Steroidogenic factor 1 (Homo sapiens), sequence (Q13285 whole entry, looked up, the tested form may be a part): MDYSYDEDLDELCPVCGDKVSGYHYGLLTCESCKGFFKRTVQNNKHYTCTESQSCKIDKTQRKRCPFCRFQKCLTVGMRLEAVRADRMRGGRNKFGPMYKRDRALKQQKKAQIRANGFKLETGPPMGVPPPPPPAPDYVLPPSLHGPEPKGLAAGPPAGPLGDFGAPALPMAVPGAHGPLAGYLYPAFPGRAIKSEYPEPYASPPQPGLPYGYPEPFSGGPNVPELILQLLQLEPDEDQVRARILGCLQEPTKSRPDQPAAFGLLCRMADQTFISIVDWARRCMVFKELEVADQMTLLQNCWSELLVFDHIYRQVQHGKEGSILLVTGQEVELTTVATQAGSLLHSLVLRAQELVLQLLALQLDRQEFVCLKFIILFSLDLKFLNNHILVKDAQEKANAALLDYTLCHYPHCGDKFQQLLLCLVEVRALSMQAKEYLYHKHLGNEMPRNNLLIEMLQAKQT

[8] = compounds suppressing VP16-driven luciferase signal – cell-based, luminescence, high throughput, counter-screen for LRH-1 inverse agonist project (AID 651615; in the data active means inhibition above about 33%); details: Gal4-VP16 luciferase reporter cells, at 3.6 µM, hits give high values
[9] = reduced OD of V66 E. coli with T4 gene 2 phage – absorbance, RecBCD inhibitor project, confirmation (AID 651982;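 active means mean inhibition over triplicates exceeding the hit threshold derived in the original primary screen, cut at about 11% in these data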); details: E. coli V66 + T4 2- phage, growth OD; at 11.9 µM; hits give high values
[10] = bacterial growth inhibition – absorbance, high throughput, counter-screen for RecBCD inhibitor project (AID 651983; in the data active means inhibition above about 20%;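 further: E. coli strain V66 grown with compound alone and no phage infection; 0% = bacteria with DMSO vehicle only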); details: E. coli viability, absorbance (OD) growth; at 11.9 µM; hits give high values
[11] = reduced optical density, T4-challenged addAB+ bacteria – absorbance, E. coli V3065, T4 phage, counter-screen for RecBCD inhibitor project, confirmation (AID 651984;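 active means mean inhibition above the solvent-only control wells' mean plus 3 SD, cut at about 22% in these data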;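 further: higher means less bacterial growth from phage killing when AddAB is blocked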); details: E. coli expressing H. pylori AddAB + T4 phage, OD growth; at 11.9 µM; hits give high values; gene 2 mutant T4, recBCD-deleted host
[12] = system: transactivating tegument protein VP16 (Human herpesvirus 1); test: compounds suppressing VP16-driven luciferase signal – cell-based, luminescence, single concentration, counter-screen for SRC2 inhibitor project (AID 652007; in the data active means inhibition above about 36%); details: cell-based VP16 transactivation luciferase reporter, at 8.9 µM, hits give high values
[13] = target: Nuclear receptor coactivator 2 (Homo sapiens) (UniProt Q15596); test: inhibition of GAL4-SRC2 driven luciferase expression – cell-based, luminescence, HEK293, triplicate, confirmation (AID 652008;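 active means mean inhibition above 46.5%, the solvent-only control mean plus 3 SD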;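 further: 0% = DMSO-treated cells and 100% = Gossypol at 36 µM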); details: HEK293 GAL4-SRC2 luciferase reporter, at 8.9 µM, hits give high values

Measured: inhibition

NS(=O)(=O)c1ccc(NC(=O)/C=C/c2ccc3c(c2)OCO3)cc1
inactive: [1] 10.8% | [3] 17.1%
active: [2] 53.6% | [4] 52% | [5] 47% | [6] 61.7% | [7] 62.2% | [8] 66.2%

CC(=NNC(=S)Nc1cccc(Cl)c1)c1ccccn1
active: [1] 71% | [2] 66.5% | [4] 65.1% | [5] 76.5% | [6] 90.8% | [7] 91.1% | [8] 75.7%
inactive: [3] 44.7%

Cc1ccc(S(=O)(=O)N(C)C)cc1NC(=O)c1cncc(Br)c1
active: [5] 44.1% | [6] 43% | [7] 47.6%
inactive: [1] 22.1% | [2] 5.79% | [3] 8.59% | [4] 0.1% | [8] 19.7%

CC(NNC(=S)N1CCN(c2ccccn2)CC1)c1nccc2ccccc12 (stereo unspecified)
active: [1] 61.5% | [2] 54.2% | [3] 55.6% | [4] 59.5% | [5] 80.9% | [6] 97.1% | [7] 89.3% | [8] 61%

COc1ccc(OC)c(Cc2cnc3nc(N)nc(N)c3c2C)c1
inactive: [2] 27.5%
active: [1] 67% | [3] 59.9% | [4] 28.4% | [5] 80.7% | [6] 62.3% | [7] 52.5% | [8] 43.9% | [9] 79.8% | [10] 79.2% | [11] 85.3%

O=NN(CC(=O)NNc1ccccc1)CC(=O)NNc1ccccc1
active: [2] 29.9% | [4] 27.5% | [5] 37.4% | [6] 58.7% | [7] 53.1% | [8] 67.5%
inactive: [1] 22.6% | [3] 9.03%

CCCCCc1ccc(OCCC[n+]2ccccc2)c(CCCCC)c1
inactive: [3] 31.3%
active: [1] 45.8% | [2] 60.7% | [4] 65.9% | [5] 37.7% | [6] 83.3% | [7] 68.1% | [8] 82.3%

N=c1c2c(n(Cc3ccc(Cl)cc3)c3c1CCC3)CCC2
active: [1] 55.8% | [2] 68.7% | [3] 47.1% | [4] 61.9% | [5] 58.6% | [6] 105% | [7] 85.1% | [8] 78.3%

COc1ccc(-c2noc(CCCC(=O)O)n2)cc1
inactive: [3] 30.7% | [7] 40.1% | [8] 30.7%
active: [1] 44.7% | [2] 36.1% | [4] 26% | [5] 39% | [6] 47.8%

COc1ccc(NC(=O)c2sc(=O)n(Cc3ccc(F)c(Cl)c3)c2C)cc1OC
inactive: [1] 24.2% | [3] 18.5%
active: [2] 61.6% | [4] 53.8% | [5] 54.3% | [6] 66.2% | [7] 70.5% | [8] 72.5%

OCCCNc1cc(-c2ccnc(Nc3cccc(Cl)c3)n2)ccn1
active: [1] 95.9% | [2] 97.1% | [3] 84.5% | [4] 96.3% | [5] 89.9% | [6] 108% | [7] 96.5% | [8] 97.9%

Cc1cc(/C=N/n2cnnc2)c(C)n1-c1ccc(OCc2ccc(Cl)cc2Cl)cc1
inactive: [1] 19.7% | [3] 8.2%
active: [2] 43.4% | [4] 37.6% | [5] 36.5% | [6] 67% | [7] 68.7% | [8] 62.3%

CCC(C)(C)c1ccc(OCCCC[n+]2cccc(C)c2C)c(C(C)(C)CC)c1
active: [1] 56.1% | [2] 72.2% | [4] 71% | [5] 58% | [6] 88.1% | [7] 85.2% | [8] 80.9%
inactive: [3] 43.5%

CN(C)c1cc[n+](CC(=O)c2ccc(-c3ccccc3)cc2)cc1
active: [2] 57.6% | [4] 66.5% | [5] 43.8% | [6] 82.3% | [7] 71.8% | [8] 67.9%
inactive: [1] 35.6% | [3] 35%

COC1C=CC=C(C)C(=O)NC2=CC(=O)C(N)=C(CC(C)CC(OC)C(O)C(C)C=C(C)C1OC(N)=O)C2=O (stereo unspecified)
active: [1] 78.9% | [2] 81.6% | [4] 82.3% | [5] 73.2% | [6] 93.7% | [7] 85.5% | [8] 85.7%
inactive: [3] 18.4%

O=c1[nH]cnc2c1nnn2C1OC(CO)C(O)C1O (stereo unspecified)
active: [1] 59% | [5] 69.7% | [6] 78.6% | [7] 71.1%
inactive: [2] 15.3% | [3] -5.97% | [4] 17% | [8] 27.1%

O=C(O)c1ccccc1C(=O)Nc1ccc(Oc2cccc3ccccc23)cc1
active: [2] 32.2% | [5] 34.5% | [7] 57% | [12] 77.6% | [13] 75.2%
inactive: [1] 26% | [3] 28% | [4] 21.7% | [6] 29.8% | [8] 13.4%

CCOC(=O)c1ccc(NC(=O)c2ccc(C)c(S(=O)(=O)N3CCOCC3)c2)cc1
inactive: [1] 31.4% | [3] 3.47% | [13] 33.8%
active: [2] 47.9% | [4] 54.1% | [5] 65.1% | [6] 50.5% | [7] 66.5% | [8] 66% | [12] 47.4%

O=C(O)C1CCCCC1C(=O)Nc1ccc2c(c1)OCCO2 (stereo unspecified)
inactive: [1] -6.32% | [2] -0.43% | [3] -18.1% | [4] -13.8% | [5] -0.9% | [6] -1.32% | [7] -1.69% | [8] 0% | [12] -11.1% | [13] 26.9%

CCC1(O)C(=O)OCc2c1cc1n(c2=O)Cc2cc3cc(O)ccc3nc2-1 (stereo unspecified)
inactive: [12] 24.9% | [13] 39.5%
active: [1] 94.8% | [2] 79.2% | [3] 68.8% | [4] 77.4% | [5] 84.6% | [6] 104% | [7] 91.4% | [8] 83.8%

CC(C)(C)C(=O)/C(=C/c1ccc(Cl)cc1)n1cncn1
active: [1] 73.4% | [2] 64.5% | [4] 59.1% | [5] 78.4% | [6] 70.4% | [7] 77% | [8] 78.9% | [12] 51.1% | [13] 79.7%
inactive: [3] 40.2%

Cc1ccc(C#N)c(SCc2nnc(-c3ccc(Cl)cc3)o2)n1
active: [1] 67.8% | [2] 54.9% | [4] 28.1% | [5] 30.7% | [12] 59.4% | [13] 85.4%
inactive: [3] 30.4% | [6] -14.8% | [7] 21.1% | [8] 7.27%

Cc1cc(C(=O)CSc2nnc3ccccn23)c(C)n1-c1ccccc1
inactive: [1] 20.3% | [2] 15.4% | [3] -49.2% | [4] -25.1% | [5] 23.4% | [6] -38.6% | [7] 6.01% | [8] -26.3% | [12] 34.8%
active: [13] 60.7%

O=C(CCl)Nc1cc(SCC(O)CO)cc([N+](=O)[O-])c1 (stereo unspecified)
active: [1] 91.6% | [2] 72.7% | [3] 56.9% | [4] 78.6% | [5] 95.8% | [6] 110% | [7] 97.7% | [8] 98.2% | [12] 79% | [13] 67.5%

O=C(N/N=C/c1c(O)ccc2ccccc12)c1cccnc1
inactive: [12] 5.29% | [13] 20.7%
active: [1] 71.2% | [2] 81.2% | [3] 73.1% | [4] 80% | [5] 88.5% | [6] 102% | [7] 89.4% | [8] 86.1%

CC1=C(C(=O)OCc2ccc3c(c2)OCO3)C(c2ccc(F)cc2)NC(=O)N1 (stereo unspecified)
active: [1] 77.2% | [2] 66.2% | [3] 70.7% | [4] 67.6% | [5] 49.1% | [6] 71.3% | [7] 62.8% | [8] 85.2% | [13] 58.7%
inactive: [12] 16.1%

CCCN(CCC)C1=CC(=[N+]2CCCC2)CC(C)(C)C1
inactive: [1] 25.5% | [3] 36.1% | [12] 29% | [13] 18.8%
active: [2] 56.8% | [4] 55.3% | [5] 38.3% | [6] 106% | [7] 78.8% | [8] 86.6%

CCOc1cc(CNc2ccc3c(c2)OCCO3)cc(Br)c1OC
active: [1] 50.5% | [2] 29.5% | [5] 39.5% | [13] 48.8%
inactive: [3] -15.9% | [4] -7.96% | [6] -55.6% | [7] 23.8% | [8] -1.87% | [12] 1.28%

O=C(NCCc1ccccc1)c1ccc2c(c1)OCCCO2
inactive: [3] 31.9%
active: [1] 68.3% | [2] 67.7% | [4] 53.5% | [5] 75.5% | [6] 62.5% | [7] 78.5% | [8] 66.5% | [12] 78.8% | [13] 87.7%

Cc1c(/C(O)=C2/C(=O)C(=O)N(CCN3CCOCC3)C2c2ccccn2)cnn1-c1ccccc1 (stereo unspecified)
inactive: [6] 24.3% | [8] 12.3%
active: [1] 62.5% | [2] 41.7% | [3] 54.5% | [4] 26.1% | [5] 68.9% | [7] 75.2% | [12] 68.5% | [13] 83.4%

CC(C)(C)C(=O)Nc1ccc(NC(=O)c2ccco2)nc1
active: [1] 69.9% | [2] 64.1% | [4] 39.8% | [5] 56.1% | [7] 59.4% | [8] 36.7% | [12] 72.7% | [13] 92.8%
inactive: [3] 39.4% | [6] 15.6%

Cc1cc(C(=O)CSc2ccc(F)cc2)cc(C)c1OC(=S)N(C)C
active: [2] 43.6% | [13] 65.7%
inactive: [1] 41.6% | [3] 2.12% | [4] -8.86% | [5] -28.6% | [6] -65.3% | [7] -23.4% | [8] -17.3% | [12] 22.6%

Source: PubChem BioAssay
